Where “and” joins values, the source holds several entries; their conditions need not be identical. Equal entries are not always repeated. About 83,000 compounds went through this panel and 20% of them were active in at least one assay; those are over-represented in the sample as a whole.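 Treatment: one concentration, 48 hours, 96-well format. Scoring: percent growth, with anything below 10 considered active.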 Calls of active or inactive are those of the source.

For the assay, the system named is TK-10 renal. The assay can be described thus: NCI-60 one-dose screen, 48 h (100 = growth as untreated, 0 = no growth, -100 = all killed). The conditions noted are these: 10 µM unless noted.
With `CCOc1cc2c(cc1O)/C(=N/NS(=O)(=O)c1ccc(C)cc1)C[C@@H]1[C@@H]2CC[C@]2(C)[C@@H](O)CC[C@@H]12`, the growth was -22.6% [100 µM] (active).

For `CC(C)=CCc1c(OC(=O)c2c(C)cc(O)cc2O)cc(CO)c(CO)c1O`, the growth is 1.66% [100 µM] (active) and -100% [100 µM] (active).

Consider `CCCCCCCCCCCCC/C=C/[C@H]1[C@@H](C(=O)OC)N1S(=O)c1ccc(C)cc1` (stereo partly drawn), for which the growth was 107% [100 µM] (inactive) and 52.5% [100 µM] (inactive).

Take `COC(=O)/C=C\C(C#N)(C#N)N=Cc1ccsc1`: the growth is -98.5% [100 µM] (active) and -84.4% [100 µM] (active).

`NC(=S)Nc1[nH]c(=S)nc2c1SC1=N/C(=C\c3ccco3)C(=O)N12`: the growth is 75.1% [100 µM] (inactive) and 26.4% [100 µM] (inactive).

In the case of `COc1ccc2cc1Oc1ccc(cc1)C[C@@H]1c3cc(c(OC)cc3CCN1C)Oc1c(OC)c(OC)cc3c1[C@H](C2)N(C)CC3`, the growth is 33.5% [100 µM] (inactive) and -100% [100 µM] (active).

For the compound `COC(=O)c1cnn2c1n[n+]([O-])c1ccccc12`, the growth was 126% [100 µM] (inactive) and 78.8% [100 µM] (inactive).

As to `O=C(O)c1n[nH]nc1Cl`, the growth is 98.7% [100 µM] (inactive) and 107% [100 µM] (inactive).

For `COc1ccc(N=C(C)C(C)=Nc2ccc(OC)cc2)cc1`, the growth is 77.8% [100 µM] (inactive) and -88.6% [100 µM] (active).

For `C=C1C(=O)O[C@H]2C[C@@]3(C)[C@H](O)CCC(=C)[C@@H]3[C@@H](OC(C)=O)[C@H]12`, the growth is -98% [100 µM] (active) and -95.5% [100 µM] (active).

On to `Cc1ccc(OCC2OC(n3cnc4nc(N)nc(Cl)c43)CC2Oc2ccc(C)cc2)cc1` (stereo not drawn), for which the growth was 104% [100 µM] (inactive) and -84.6% [100 µM] (active).

Turning to `C/C=C1\NC(=O)[C@H]2CSSCCC=C[C@H](CC(=O)N[C@H](C(C)C)C(=O)N2)OC(=O)[C@H](C(C)C)NC1=O`, the growth was -93% [0.1 µM] (active) and -98.3% [0.1 µM] (active).

On to `COC(=O)c1cc(C#N)[nH]c1-c1ccsc1`, for which the growth was 93.8% [100 µM] (inactive) and 19.4% [100 µM] (inactive).

`Clc1ccc(C2C3COc4ccccc4C3=NN2c2ccccc2)cc1` (stereo not drawn): the growth was 77% [100 µM] (inactive) and 31.3% [100 µM] (inactive).

Consider `CC(=N/N=C/c1ccccn1)/C(C)=N/N=C(C)/C(C)=N/N=C(C)/C(C)=N/N=C(C)/C(C)=N\N=C\c1ccccn1`, for which the growth was 99.9% [100 µM] (inactive) and 81.3% [100 µM] (inactive).

Regarding `COc1cc2c3cc1Oc1c(OC)c(OC)cc4c1C(Cc1ccc(O)c(c1)-c1cc(ccc1OC)CC3N(C)CC2)N(C)CC4` (stereo not drawn), the growth is -41.8% [100 µM] (active) and -97% [100 µM] (active).

Regarding `COc1c(O)ccc(C2=Cc3ccc(O)cc3OC2)c1OC`, the growth was 1.01% [100 µM] (active) and 9.04% [100 µM] (active).

`Cc1ccc2c(/C=C/c3ccc(N(C)C)cc3)ccc(C(C)C)cc1-2`: the growth was 104% [100 µM] (inactive) and -33% [100 µM] (active).

With `CC(C)=CC(O)C/C(C)=C/CC/C(C)=C/CCC1(C)C(CCCO)/C(=C(/C)C=O)CCC1(C)O` (stereo not drawn), the growth was 49.7% [100 µM] (inactive) and 9.22% [100 µM] (active).

Regarding `CCC/C(Cl)=N/OC(=O)Nc1cccc(F)c1`, the growth is -100% [100 µM] (active).

In the case of `CNC(=S)c1nnsc1N`, the growth is 103% [100 µM] (inactive) and 37.1% [100 µM] (inactive).

For the compound `Clc1ccc(C2NN=C3c4ccccc4OCC32)cc1` (stereo not drawn), the growth was 7.98% [100 µM] (active) and 5.96% [100 µM] (active).

Consider `C=CC1=C(C)C2=NC1=CC1=NC(=C(CC)/C1=C\O)C=C1N=C3C(=C1C)C(=O)[C@H](C(=O)OC)C3=C1NC(=C2)[C@@H](C)[C@@H]1CCC(=O)O`, for which the growth was 3.23% [100 µM] (active) and 7.05% [100 µM] (active).

On to `Cc1ccc(NC(=O)/C(Cc2cc(=O)oc3cc(O)ccc23)=N\NC(C)(C)C)cc1C`, for which the growth is 103% [100 µM] (inactive) and 101% [100 µM] (inactive).

Turning to `O=C(Cc1nc2ccc(C(=O)c3ccccc3)cc2[nH]c1=O)C(=O)Nc1ccccc1[N+](=O)[O-]`, the growth is 75.1% [100 µM] (inactive) and 12.6% [100 µM] (inactive).

For the compound `COc1ccc2cc(CN3CCC(C4CCNCC4)CC3)ccc2c1`, the growth was -89.6% [100 µM] (active) and -100% [100 µM] (active).

As to `COc1ccc(C)cc1NC(=S)C#N`, the growth was 112% [100 µM] (inactive) and 36.2% [100 µM] (inactive).

On to `COc1ccc(OC)c(N(CN2C(=O)CCC2C(=O)O)C(C)=O)c1` (stereo not drawn), for which the growth is 78.2% [100 µM] (inactive) and 103% [100 µM] (inactive).

On to `CC(=O)c1ccc(NC(=O)/C(CC(=O)/C=C/c2ccccc2)=N/NC(N)=S)cc1`, for which the growth was 125% [100 µM] (inactive) and 43.7% [100 µM] (inactive).

Turning to `O=C(Nc1cccc(NC(=O)C(=O)C2CCC3=C(Sc4ccccc4N3)C2=O)n1)C(=O)C1CCC2=C(Sc3ccccc3N2)C1=O` (stereo not drawn), the growth was 103% [100 µM] (inactive) and 15.7% [100 µM] (inactive).

Take `CCOc1cc2c(cc1O)C=C[C@@H]1[C@@H]2CC[C@]2(C)[C@@H](O)CC[C@@H]12`: the growth was -4.09% [100 µM] (active) and -100% [100 µM] (active).

Take `Cc1cc(S(=O)(=O)O)c(NC(=O)c2oc3cc(O)ccc3c(=O)c2C)cc1Cl`: the growth was 90.8% [100 µM] (inactive) and 91.7% [100 µM] (inactive).

For the compound `CC1OC(Oc2c(-c3cc(O)c(O)c(O)c3)oc3cc(O)cc(O)c3c2=O)C(O)C(O)C1O` (stereo not drawn), the growth is 90.9% [100 µM] (inactive) and 92.6% [100 µM] (inactive).

With `CC1=C2NCN(C)N=C2C(C#N)(C#N)C1(C#N)C#N`, the growth is -7.38% [100 µM] (active) and -90.4% [100 µM] (active).

Turning to `CCCCCCCCCC(=O)CC(=O)c1c(O)cc(O)cc1O`, the growth was -1.86% [75 µM] (active) and 10% [75 µM] (inactive).

Consider `CC1CC(=O)N(N(C)C)C2(C#N)C(=O)N=C(N)C12C#N` (stereo not drawn), for which the growth was -31.9% [100 µM] (active) and -94.2% [100 µM] (active).

Consider `Cc1ccc(/C=N/Nc2nc3ccccc3s2)s1`, for which the growth is 14.8% [100 µM] (inactive) and 8.44% [100 µM] (active).

As for `Cc1ccc(NC(=O)/C(=N\NC(N)=O)c2c(O)c3ccccc3[nH]c2=O)cc1`, the growth is 123% [100 µM] (inactive) and 118% [100 µM] (inactive).

These data come from PubChem BioAssay (NCI).
